# In the supplement of paper PMC8728848:
# The sample as a whole holds a higher share of the strongest signals than the screen did.
# Tests used:
# Assay in all cases: glycan array binding signal (z-score within array); higher = stronger binding
# Conditions in all cases: glycan notation: IUPAC condensed, linker removed
# [1] = target: Fuc(a1-2)Gal
# How it was run: (§1)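 Columns mapping to the same glycan were averaged after glycan names were converted to IUPAC-condensed notation. The data come from 3228 arrays in the Consortium for Functional Glycomics database, limited to those with an available protein sequence. Binding is reported as a within-array Z-score averaged across arrays of one protein sequence and across linkers.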
# [2] = target: Fuc(a1-2)Gal(b1-3)GalNAc(b1-4)[Neu5Ac(a2-3)]Gal(b1-4)Glc
# How it was run: as §1
# [3] = target: Fuc(a1-2)Gal(b1-4)[Fuc(a1-3)]GlcNAc(b1-2)Man(a1-3)[Fuc(a1-2)Gal(b1-4)[Fuc(a1-3)]GlcNAc(b1-2)Man(a1-6)]Man(b1-4)GlcNAc(b1-4)[Fuc(a1-6)]GlcNAc
# How it was run: as §1
# [4] = target: Fuc(a1-2)Gal6S(b1-3)GlcNAc6S
# How it was run: as §1
# [5] = target: Fuc(a1-2)Gal6S(b1-4)Glc6S
# How it was run: as §1
# [6] = target: Fuc(a1-2)[GalNAc(a1-3)]Gal(b1-4)GlcNAc(b1-2)Man
# How it was run: as §1
# [7] = target: Fuc(a1-2)[GalNAc(a1-3)]Gal(b1-4)GlcNAc(b1-6)GalNAc
# How it was run: as §1
# [8] = target: Fuc(a1-3)[Gal(b1-4)]Glc6S
# How it was run: as §1
# [9] = target: Fuc(a1-3)[Gal3S(b1-4)]Glc
# How it was run: as §1
# [10] = target: Gal(a1-3)Gal(b1-3)GlcNAc(b1-3)GalNAc
# How it was run: as §1
# [11] = target: Gal(a1-3)[Gal(a1-4)]Gal(b1-4)GlcNAc
# How it was run: as §1
# [12] = target: Gal(a1-4)Gal(b1-4)GlcNAc(b1-2)Man(a1-3)[Gal(a1-4)Gal(b1-4)GlcNAc(b1-2)Man(a1-6)]Man(b1-4)GlcNAc(b1-4)GlcNAc
# How it was run: as §1
# [13] = target: Gal(a1-4)Gal(b1-4)GlcNAc(b1-3)Gal(b1-4)Glc
# How it was run: as §1
# [14] = target: Gal(b1-3)GlcNAc(b1-3)Gal(b1-4)GlcNAc(b1-2)[Gal(b1-3)GlcNAc(b1-3)Gal(b1-4)GlcNAc(b1-6)]Man(a1-6)[Gal(b1-3)GlcNAc(b1-3)Gal(b1-4)GlcNAc(b1-2)Man(a1-3)]Man(b1-4)GlcNAc(b1-4)[Fuc(a1-6)]GlcNAc
# How it was run: as §1
# [15] = target: Gal(b1-3)GlcNAc(b1-3)Gal(b1-4)GlcNAc(b1-3)Gal(b1-4)GlcNAc(b1-2)[Gal(b1-3)GlcNAc(b1-3)Gal(b1-4)GlcNAc(b1-3)Gal(b1-4)GlcNAc(b1-6)]Man(a1-6)[Gal(b1-3)GlcNAc(b1-3)Gal(b1-4)GlcNAc(b1-3)Gal(b1-4)GlcNAc(b1-2)Man(a1-3)]Man(b1-4)GlcNAc(b1-4)[Fuc(a1-6)]GlcNAc
# How it was run: as §1
# [16] = target: Gal(b1-3)GlcNAc(b1-6)Gal(b1-4)GlcNAc
# How it was run: as §1
# [17] = target: Gal(b1-3)[Fuc(a1-4)]GlcNAc
# How it was run: as §1
# [18] = target: Gal(b1-4)GlcNAc(b1-2)Man(a1-3)[Gal(b1-4)GlcNAc(b1-2)Man(a1-6)][Gal(b1-4)GlcNAc(b1-4)]Man(b1-4)GlcNAc(b1-4)[Fuc(a1-6)]GlcNAc
# How it was run: as §1
# [19] = target: Gal(b1-4)GlcNAc(b1-2)Man(a1-3)[Gal(b1-4)GlcNAc(b1-2)Man(a1-6)][GlcNAc(b1-4)]Man(b1-4)GlcNAc(b1-4)[Fuc(a1-6)]GlcNAc
# How it was run: as §1
# [20] = target: Gal(b1-4)GlcNAc(b1-2)Man(a1-6)[Man(a1-3)]Man(b1-4)GlcNAc(b1-4)GlcNAc
# How it was run: as §1
# [21] = target: Gal(b1-4)GlcNAc(b1-2)[Gal(b1-4)GlcNAc(b1-4)]Man(a1-3)[GlcNAc(b1-4)][Gal(b1-4)GlcNAc(b1-2)Man(a1-6)]Man(b1-4)GlcNAc(b1-4)GlcNAc
# How it was run: as §1
# [22] = target: Gal(b1-4)GlcNAc(b1-3)Gal(b1-4)GlcNAc(b1-3)Gal(b1-4)GlcNAc(b1-3)Gal(b1-4)GlcNAc(b1-2)Man(a1-3)[Gal(b1-4)GlcNAc(b1-3)Gal(b1-4)GlcNAc(b1-3)Gal(b1-4)GlcNAc(b1-3)Gal(b1-4)GlcNAc(b1-2)Man(a1-6)]Man(b1-4)GlcNAc(b1-4)GlcNAc
# How it was run: as §1
# [23] = target: Gal(b1-4)GlcNAc(b1-3)Gal(b1-4)GlcNAc(b1-3)Gal(b1-4)GlcNAc(b1-3)Gal(b1-4)GlcNAc(b1-2)Man(a1-3)[Gal(b1-4)GlcNAc(b1-3)Gal(b1-4)GlcNAc(b1-3)Gal(b1-4)GlcNAc(b1-3)Gal(b1-4)GlcNAc(b1-2)Man(a1-6)]Man(b1-4)GlcNAc(b1-4)[Fuc(a1-6)]GlcNAc
# How it was run: as §1
# [24] = target: Gal(b1-4)GlcNAc(b1-3)[Fuc(a1-3)GlcNAc(b1-6)]Gal(b1-4)Glc
# How it was run: as §1
# [25] = target: Gal3S(b1-3)[Fuc(a1-4)]GlcNAc
# How it was run: as §1
# [26] = target: Gal3S(b1-4)GlcNAc
# How it was run: as §1
# [27] = target: Gal3S(b1-4)[Fuc(a1-3)]GlcNAc
# How it was run: as §1
# [28] = target: Gal6S(b1-4)GlcNAc
# How it was run: as §1
binder,measurement,setting,value
PX14343F-bfa-562-20-562 (Bacteroides fragilis) (protein) CDDFLDSFPQDTVTNENFWKSKEDADKVLVDIYASLLPKDAIFFDEAMSDNAYLVWDWWGGAQQVANGSYTTSGEIPTNRWNGSYEVIRKCWFLLEGIEKIEDISEQDKNKIIGETYFMLAYNYYVLTSYFGDVPLVTKTLAIPESKQLVRTPKAEVVDYAINKLKEAAVMLEGLSQEKGRVTADACRFLIARMYLYNGDYSNVLETVKLLEGKYQLYREGDTPYEDLFSGVAENSCEVILSVVCDKRVGEIYTSHGGNGIMLLKGITGEDPYRGVTPSGSLVDAYPMADGRLIHEAGSSYDPKKPYEGRDPRFYQSIVYPTGQIKYLDVETGTVKERLYDPEDPTTVPEHQYNYSQPSATGYMWNKYIDYSVYAMNSVWDCTNDIIVFRYADVLLMKAEALLQTKGESAKEEVCNLIDQLRDRCSCGRVHRENYNSKDELMELLKNERRIELANEGLRYMDLIRWKDAEKNTIVTGVGLTGQMYGAYMRKDGVGKDDKTVDVDNTPRRYIETRYFNASKGYLFPIPQKERDLNPNLTQNPNW,glycan array binding signal (z-score),[1],-0.039
same,glycan array binding signal (z-score),[2],0.115
same,glycan array binding signal (z-score),[3],-0.43
same,glycan array binding signal (z-score),[4],1.48
same,glycan array binding signal (z-score),[5],0.012
same,glycan array binding signal (z-score),[6],0.033
same,glycan array binding signal (z-score),[7],-0.301
same,glycan array binding signal (z-score),[8],-0.078
same,glycan array binding signal (z-score),[9],-0.368
same,glycan array binding signal (z-score),[10],-0.716
same,glycan array binding signal (z-score),[11],3.69
same,glycan array binding signal (z-score),[12],1.42
same,glycan array binding signal (z-score),[13],-0.481
same,glycan array binding signal (z-score),[14],1.83
same,glycan array binding signal (z-score),[15],1.38
same,glycan array binding signal (z-score),[16],-0.369
same,glycan array binding signal (z-score),[17],-0.027
same,glycan array binding signal (z-score),[18],-0.394
same,glycan array binding signal (z-score),[19],-0.937
same,glycan array binding signal (z-score),[20],0.332
same,glycan array binding signal (z-score),[21],0.08
same,glycan array binding signal (z-score),[22],0.79
same,glycan array binding signal (z-score),[23],-0.007
same,glycan array binding signal (z-score),[24],1.78
same,glycan array binding signal (z-score),[25],-0.53
same,glycan array binding signal (z-score),[26],0.086
same,glycan array binding signal (z-score),[27],0.472
same,glycan array binding signal (z-score),[28],0.658
